Common to all, as to design: scale not given: direction of the effect not stated beside the values
The target in assay [1] is Protein translocase subunit SecA (Escherichia coli (strain K12)) (UniProt P10408). Briefly: Assay to Identify E. coli SecA ATPase Inhibitors. It is filed as functional. The settings on record: 30 µM.
Assay [2] addresses T1, Ubiquitin-activating enzyme e1, putative (Leishmania donovani (strain BPK282A1)) (UniProt E9BSI1).
T1 sequence (whole entry): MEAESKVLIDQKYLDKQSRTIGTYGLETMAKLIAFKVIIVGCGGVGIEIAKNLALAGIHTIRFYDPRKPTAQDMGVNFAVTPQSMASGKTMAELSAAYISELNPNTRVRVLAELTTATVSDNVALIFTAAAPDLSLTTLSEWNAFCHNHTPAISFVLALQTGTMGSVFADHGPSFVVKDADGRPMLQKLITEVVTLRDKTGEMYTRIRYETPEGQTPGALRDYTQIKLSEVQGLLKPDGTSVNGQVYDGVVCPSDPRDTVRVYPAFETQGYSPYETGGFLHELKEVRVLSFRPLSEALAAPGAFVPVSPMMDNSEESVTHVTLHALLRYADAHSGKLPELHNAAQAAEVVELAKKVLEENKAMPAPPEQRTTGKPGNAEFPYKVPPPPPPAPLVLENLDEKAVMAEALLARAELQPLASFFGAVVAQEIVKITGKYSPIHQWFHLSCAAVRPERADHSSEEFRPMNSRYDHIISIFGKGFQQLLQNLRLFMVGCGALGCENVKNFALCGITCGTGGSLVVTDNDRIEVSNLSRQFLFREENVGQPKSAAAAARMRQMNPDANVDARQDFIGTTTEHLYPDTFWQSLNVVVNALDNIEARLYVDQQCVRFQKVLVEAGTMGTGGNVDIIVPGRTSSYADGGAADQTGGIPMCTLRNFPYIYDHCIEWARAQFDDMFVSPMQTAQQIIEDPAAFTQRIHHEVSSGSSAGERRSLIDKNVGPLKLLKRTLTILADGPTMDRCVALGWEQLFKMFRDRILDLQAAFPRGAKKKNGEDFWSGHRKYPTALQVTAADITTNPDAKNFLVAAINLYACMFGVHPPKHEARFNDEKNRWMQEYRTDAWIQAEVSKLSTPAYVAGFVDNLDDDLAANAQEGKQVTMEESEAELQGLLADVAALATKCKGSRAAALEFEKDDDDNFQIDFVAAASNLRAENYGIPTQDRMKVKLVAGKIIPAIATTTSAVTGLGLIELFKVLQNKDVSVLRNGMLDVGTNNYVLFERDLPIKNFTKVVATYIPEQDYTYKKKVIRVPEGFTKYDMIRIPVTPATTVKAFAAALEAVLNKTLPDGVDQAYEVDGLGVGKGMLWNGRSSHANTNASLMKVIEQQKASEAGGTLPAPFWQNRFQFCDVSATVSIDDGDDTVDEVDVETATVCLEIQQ
Briefly: Leishmania donovani Ubiquitin Activating Enzyme (LdE1). As to conditions: 30 µM. It is filed as functional.

Assay [3] concerns the target AMP-activated protein kinase, AMPK (Homo sapiens) (UniProt P54646+O43741+P54619+Q9UGJ0+Q9Y478+Q13131+Q9UGI9). Briefly: AMP-dependent Kinase enzyme assay. An in vitro enzyme assay that detects ADP turnover that is directly proportional to AMPK activity. This uses naive AMPK that is activated during the assay with MK-8722. It is filed as functional. The settings on record: 30 µM.

For assay [4], the target named is Sialic acid-binding Ig-like lectin 9 (Homo sapiens) (UniProt Q9Y336). Put plainly: Hs-Siglec9 ALPHAscreen SOP 20170721. As to conditions: 10 µM. On the technique in general: In Alpha technology, singlet oxygen from a donor bead excites a nearby acceptor bead.
Sialic acid-binding Ig-like lectin 9 (Homo sapiens), sequence (Q9Y336 whole entry): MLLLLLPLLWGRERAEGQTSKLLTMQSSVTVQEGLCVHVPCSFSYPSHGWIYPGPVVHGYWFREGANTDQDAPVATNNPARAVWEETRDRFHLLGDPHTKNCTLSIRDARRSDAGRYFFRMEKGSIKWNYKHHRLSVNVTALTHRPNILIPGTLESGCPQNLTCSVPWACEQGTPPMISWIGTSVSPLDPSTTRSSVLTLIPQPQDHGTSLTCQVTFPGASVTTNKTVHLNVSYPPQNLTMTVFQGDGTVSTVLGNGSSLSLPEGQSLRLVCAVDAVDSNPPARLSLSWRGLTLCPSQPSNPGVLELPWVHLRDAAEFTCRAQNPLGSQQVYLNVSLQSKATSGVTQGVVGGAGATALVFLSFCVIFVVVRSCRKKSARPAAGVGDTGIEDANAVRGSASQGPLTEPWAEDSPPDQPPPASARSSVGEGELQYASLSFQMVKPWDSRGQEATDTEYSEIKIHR
Assay [5] relates to Trypanosoma cruzi. Briefly: Trypanosoma cruzi phosphomannomutase and mannose-1-phosphate guanylyltransferase assay. It is filed as functional. The settings on record: 10 µM.
In assay [6] the target is T2, Arginase-2, mitochondrial (Homo sapiens) (UniProt P78540).
T2 sequence (whole entry): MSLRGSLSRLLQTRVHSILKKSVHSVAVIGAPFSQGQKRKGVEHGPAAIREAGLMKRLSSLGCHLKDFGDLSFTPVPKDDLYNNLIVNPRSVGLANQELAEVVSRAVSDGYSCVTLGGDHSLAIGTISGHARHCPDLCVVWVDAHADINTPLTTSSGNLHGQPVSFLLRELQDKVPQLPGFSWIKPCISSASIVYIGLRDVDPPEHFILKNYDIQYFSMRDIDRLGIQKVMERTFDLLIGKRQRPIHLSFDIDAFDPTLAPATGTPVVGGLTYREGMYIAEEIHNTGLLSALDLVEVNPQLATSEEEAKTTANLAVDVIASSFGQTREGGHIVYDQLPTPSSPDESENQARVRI
Briefly: in vitro enzyme assay to detect the production of urea directly proportional to the activity of Arginase II. Also: in the data most compounds retested in dose-response had high values. It is filed as functional. The settings on record: 33.3 µM.

In assay [7] the target is T3, Proteasome subunit beta (Trypanosoma cruzi) (UniProt O96673).
T3 sequence (whole entry): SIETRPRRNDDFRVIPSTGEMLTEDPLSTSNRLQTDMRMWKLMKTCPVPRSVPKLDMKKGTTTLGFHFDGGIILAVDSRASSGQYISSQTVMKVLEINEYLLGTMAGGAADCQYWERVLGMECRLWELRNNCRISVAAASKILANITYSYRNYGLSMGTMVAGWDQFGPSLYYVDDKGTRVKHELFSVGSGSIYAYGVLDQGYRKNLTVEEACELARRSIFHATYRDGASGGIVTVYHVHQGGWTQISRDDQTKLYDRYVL
Put plainly: Trypanosoma cruzi proteasome chymotrypsin-like activity (TcProtChymo) assay. Also: in the data most compounds retested in dose-response had high values. It is filed as functional. As to conditions: 9.37 µM.

Assay [8] is filed under the species Homo sapiens. Put plainly: To identify inhibition of the IFN signalling (Jak-Stat) pathway via expression of an eGFP reporter gene under the control of an IFN-stimulated response element (ISRE) containing MxA promoter. It is filed as functional. As to conditions: 30 µM. (Reporter assays use an easily measured gene product as a stand-in for the process of interest.)

Assay [9] concerns the target T4, Tyrosyl-tRNA synthetase, putative (Trypanosoma cruzi (strain CL Brener)) (UniProt Q4DSP6).
T4 sequence (whole entry): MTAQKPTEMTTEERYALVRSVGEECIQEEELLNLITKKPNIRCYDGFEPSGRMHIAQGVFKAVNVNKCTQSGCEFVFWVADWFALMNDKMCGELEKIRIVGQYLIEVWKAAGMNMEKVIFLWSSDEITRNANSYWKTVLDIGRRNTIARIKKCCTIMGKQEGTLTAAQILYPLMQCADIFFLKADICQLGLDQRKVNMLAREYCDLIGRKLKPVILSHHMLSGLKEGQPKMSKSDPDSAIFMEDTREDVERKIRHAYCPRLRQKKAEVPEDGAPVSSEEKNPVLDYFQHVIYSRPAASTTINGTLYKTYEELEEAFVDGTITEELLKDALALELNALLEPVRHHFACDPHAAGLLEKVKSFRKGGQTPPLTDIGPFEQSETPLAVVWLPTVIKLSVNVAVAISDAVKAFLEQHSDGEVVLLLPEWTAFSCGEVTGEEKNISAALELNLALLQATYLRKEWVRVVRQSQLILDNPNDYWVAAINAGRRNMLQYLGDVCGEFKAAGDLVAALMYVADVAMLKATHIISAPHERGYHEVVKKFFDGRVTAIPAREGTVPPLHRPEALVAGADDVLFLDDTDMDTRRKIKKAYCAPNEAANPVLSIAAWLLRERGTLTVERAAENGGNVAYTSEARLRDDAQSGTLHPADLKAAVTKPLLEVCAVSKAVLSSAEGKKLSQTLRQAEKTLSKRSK
Put plainly: Trypanosoma cruzi tyrosyl tRNA synthetase (TcYRS) _High Tyrosine SOP. Also: in the data most compounds retested in dose-response had high values. It is filed as functional. As to conditions: 30 µM.

In assay [10] the target is T4, Tyrosyl-tRNA synthetase, putative (Trypanosoma cruzi (strain CL Brener)). Briefly: Trypanosoma cruzi tyrosyl tRNA synthetase (TcYRS) SOP. The assay is classed as functional. As to conditions: 30 µM.
Assay [11] has as its target Chromo domain-containing protein 1 (Saccharomyces cerevisiae (strain ATCC 204508 / S288c) (Baker's yeast)) (UniProt P32657). Put plainly: ScCHD-1 Enzyme Inhibition Assay. Also: in the data most compounds retested in dose-response had high values. The assay is classed as functional. As to conditions: 30 µM.

For some assays here: Entries with a potency or affinity are not part of this list.

Protein translocase subunit SecA (Escherichia coli (strain K12)), sequence (P10408 whole entry): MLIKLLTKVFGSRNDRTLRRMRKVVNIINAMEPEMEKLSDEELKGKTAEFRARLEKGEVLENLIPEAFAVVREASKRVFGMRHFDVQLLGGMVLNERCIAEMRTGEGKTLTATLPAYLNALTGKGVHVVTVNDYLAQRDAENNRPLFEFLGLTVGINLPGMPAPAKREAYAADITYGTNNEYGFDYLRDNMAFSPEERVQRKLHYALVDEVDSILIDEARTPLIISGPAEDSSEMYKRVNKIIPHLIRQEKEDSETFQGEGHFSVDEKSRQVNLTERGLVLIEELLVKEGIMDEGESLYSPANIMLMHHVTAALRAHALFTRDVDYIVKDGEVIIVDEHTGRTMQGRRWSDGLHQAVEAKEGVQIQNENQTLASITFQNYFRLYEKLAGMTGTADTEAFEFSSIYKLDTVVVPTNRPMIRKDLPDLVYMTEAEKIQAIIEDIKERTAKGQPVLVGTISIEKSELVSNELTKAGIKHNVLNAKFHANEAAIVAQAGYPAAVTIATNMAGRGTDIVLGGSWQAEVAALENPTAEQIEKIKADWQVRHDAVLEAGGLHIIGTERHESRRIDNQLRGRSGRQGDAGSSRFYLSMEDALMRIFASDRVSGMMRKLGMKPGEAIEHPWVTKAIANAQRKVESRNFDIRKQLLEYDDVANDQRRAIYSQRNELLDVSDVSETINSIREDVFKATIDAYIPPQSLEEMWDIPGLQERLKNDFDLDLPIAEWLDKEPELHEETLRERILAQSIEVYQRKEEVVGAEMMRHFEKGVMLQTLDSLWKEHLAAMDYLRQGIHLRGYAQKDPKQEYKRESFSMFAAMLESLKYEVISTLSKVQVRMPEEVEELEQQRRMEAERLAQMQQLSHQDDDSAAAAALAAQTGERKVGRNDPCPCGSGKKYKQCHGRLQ
Chromo domain-containing protein 1 (Saccharomyces cerevisiae (strain ATCC 204508 / S288c) (Baker's yeast)), sequence (P32657 whole entry, the tested form may be a part): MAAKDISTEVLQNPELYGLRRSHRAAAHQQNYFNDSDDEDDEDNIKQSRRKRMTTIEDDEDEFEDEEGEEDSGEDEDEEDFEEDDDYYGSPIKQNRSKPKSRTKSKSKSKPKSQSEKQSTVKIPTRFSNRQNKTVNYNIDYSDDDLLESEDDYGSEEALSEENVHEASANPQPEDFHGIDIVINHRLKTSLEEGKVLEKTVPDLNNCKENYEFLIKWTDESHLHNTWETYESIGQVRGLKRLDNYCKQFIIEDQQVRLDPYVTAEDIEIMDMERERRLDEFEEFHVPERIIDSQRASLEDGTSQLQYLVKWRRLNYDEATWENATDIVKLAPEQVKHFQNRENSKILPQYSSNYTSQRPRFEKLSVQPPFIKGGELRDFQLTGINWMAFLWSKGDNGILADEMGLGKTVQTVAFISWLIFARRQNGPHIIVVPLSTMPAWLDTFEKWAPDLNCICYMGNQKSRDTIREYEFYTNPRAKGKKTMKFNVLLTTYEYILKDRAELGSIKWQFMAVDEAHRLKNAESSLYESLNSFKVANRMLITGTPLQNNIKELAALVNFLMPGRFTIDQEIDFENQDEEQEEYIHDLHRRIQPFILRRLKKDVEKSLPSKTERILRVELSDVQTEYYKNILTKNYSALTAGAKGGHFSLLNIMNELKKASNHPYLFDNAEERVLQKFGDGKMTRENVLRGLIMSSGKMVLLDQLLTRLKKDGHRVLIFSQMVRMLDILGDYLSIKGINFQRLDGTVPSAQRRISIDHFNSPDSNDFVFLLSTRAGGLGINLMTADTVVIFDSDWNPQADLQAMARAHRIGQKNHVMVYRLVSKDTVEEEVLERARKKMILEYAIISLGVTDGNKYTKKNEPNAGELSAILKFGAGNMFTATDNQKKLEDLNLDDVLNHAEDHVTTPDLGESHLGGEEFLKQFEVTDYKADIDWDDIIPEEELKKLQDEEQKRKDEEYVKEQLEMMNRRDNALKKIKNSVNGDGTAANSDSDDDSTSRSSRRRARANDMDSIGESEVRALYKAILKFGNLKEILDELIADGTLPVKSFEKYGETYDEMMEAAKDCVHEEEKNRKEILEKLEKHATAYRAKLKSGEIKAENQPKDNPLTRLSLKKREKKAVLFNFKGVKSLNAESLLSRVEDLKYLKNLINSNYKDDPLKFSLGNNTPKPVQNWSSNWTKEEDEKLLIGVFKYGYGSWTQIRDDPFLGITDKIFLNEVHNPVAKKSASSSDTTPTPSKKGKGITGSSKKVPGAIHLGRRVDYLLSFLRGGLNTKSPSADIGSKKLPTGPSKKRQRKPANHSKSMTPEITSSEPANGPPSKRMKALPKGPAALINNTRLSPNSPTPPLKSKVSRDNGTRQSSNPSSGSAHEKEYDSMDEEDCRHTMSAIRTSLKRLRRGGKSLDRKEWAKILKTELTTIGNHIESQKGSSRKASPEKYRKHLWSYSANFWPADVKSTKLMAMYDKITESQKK

Consider `CN(CC1(O)CCCN(c2ccccn2)C1)C(=O)Cc1ccsc1` (stereo not given), for which the Percent Effect in assay [1] was -5.09%; in assay [2] it was 4.05%; in [3], 12%; in assay [4], 3.61%; in assay [5], -0.198%; in assay [6] it was -1.62%. Moreover, the Percent Effect in [7] was -2.18%; in assay [8], -8.8%; in [9] it was 6.45%; in assay [10], 9.09%; in assay [11] it was 3.9%.

Regarding `CC(C)[C@H](NC(=O)NC1CCS(=O)(=O)C1)C(=O)NCc1cccnc1` (stereo not given in full), the Percent Effect in assay [1] is 1.49%; in assay [2], -1.33%; in assay [3] it was 5.47%; in [4], 2.33%; in assay [5], -4.52%; in assay [6], -5.46%. The Percent Effect is 7.95% in [7]; -6.4% in assay [8]; 0% in assay [9]; 5.13% in assay [10]; 1.13% in assay [11].

For the compound `COc1ncccc1NC(=O)N(Cc1ccc(C)o1)C1CC1`, the Percent Effect in assay [1] is -4.84%; in assay [2], 13%; in assay [3] it was 6%; in assay [4], 6.62%; in assay [5], 8.05%; in assay [6], -4.27%. For the same compound, the Percent Effect was 2.53% in assay [7]; 56.7% in assay [8]; 6.8% in [9]; 19.5% in assay [10]; -5.73% in assay [11].

Turning to `Cn1nc(C(=O)NCc2ccccn2)c2c1CCS(=O)(=O)C2`, the Percent Effect in assay [1] was -2.26%; in assay [2], 6.67%; in assay [3], 15%; in [4] it was 1.25%; in assay [5], -6.48%; in assay [6], -11.1%. The Percent Effect in assay [7] is 16.3%; in assay [8] it was 11.6%; in [9], 6.35%; in assay [10] it was 12.8%; in assay [11], -9.63%.

Take `CN(C)[C@@H]1CCN(c2ncccn2)[C@H]1Cc1ccncc1`: the Percent Effect in assay [1] was -4.35%; in assay [2], 2.6%; in assay [3], -0.281%; in assay [4] it was 0.217%; in assay [5], 5.01%; in assay [6] it was 1.38%. Moreover, the Percent Effect in assay [7] was 2.5%; in assay [8] it was -12.2%; in [9], 1.07%; in [10], 3.7%; in assay [11] it was -1.65%.

Consider `NC(=O)C1CCN(CCc2ccc(NC(=O)C3CCC3)cc2)CC1`, for which the Percent Effect in assay [1] was -4.73%; in assay [2], 8.11%; in assay [3] it was -5.62%; in assay [4] it was 9.13%; in [5], 2.14%; in assay [6], -0.554%. Further, the Percent Effect in [7] was 2.87%; in assay [8], 6.62%; in assay [9], 6.93%; in [10], 23.2%; in assay [11], -5.51%.

On to `Cc1nc(CN2CCCC(NCc3c(C)nc4sccn34)C2)no1` (stereo not given), for which the Percent Effect was -2.09% in [1]; 5.2% in assay [2]; -2.06% in [3]; -6.92% in [4]; -1.31% in [5]; 0.712% in assay [6]. The Percent Effect was 15.9% in [7]; 45.2% in [8]; 10.7% in assay [9]; 19.5% in [10]; -6.87% in assay [11].

With `COc1cc(CCC(=O)NC2CC2)ccc1OCC(F)(F)F`, the Percent Effect in assay [1] was -2.29%; in [2] it was 18.4%; in [3], -5.56%; in [4] it was -6.41%; in [5], -10.4%; in [6] it was 2.52%. Besides, the Percent Effect in assay [7] was 3.47%; in assay [8], 3.66%; in assay [9] it was 4.43%; in [10], 16.1%; in assay [11], -1.66%.

Regarding `COC(=O)c1cccc(C(=O)N2CCN(c3ccccc3F)CC2)n1`, the Percent Effect in [1] was -5.05%; in assay [2], 20.8%; in assay [3] it was -7.33%; in [4], -10.6%; in [5], 7.59%; in assay [6] it was 1.94%. For the same compound, the Percent Effect in assay [7] was 13.9%; in assay [8], 15.5%; in assay [9], 5.29%; in assay [10], 16.7%; in assay [11], -10.4%.

As for `c1cnnc(N2CCCC2CNc2ncnc3ccccc23)c1` (stereo not given), the Percent Effect is -3.22% in assay [1]; -3.8% in [2]; 9.15% in [3]; -3.44% in assay [4]; -4.41% in assay [5]; 4.09% in [6]. Further, the Percent Effect is 9.61% in [7]; 36% in assay [8]; 25% in assay [9]; 27.9% in assay [10]; -16.5% in [11].

The record behind these values is ChEMBL document CHEMBL3988442, “University of Dundee, Small-Polar-MMV Screening Library” (2021).
